The text below walks through data of the supplement of paper PMC12645437, “Orthogonal IMiD-Degron Pairs Induce Selective Protein Degradation in Cells” (ACS Chemical Biology, 2025).

For the experiment, the target named is T1, CRBN, Q96SW2.
T1 chain: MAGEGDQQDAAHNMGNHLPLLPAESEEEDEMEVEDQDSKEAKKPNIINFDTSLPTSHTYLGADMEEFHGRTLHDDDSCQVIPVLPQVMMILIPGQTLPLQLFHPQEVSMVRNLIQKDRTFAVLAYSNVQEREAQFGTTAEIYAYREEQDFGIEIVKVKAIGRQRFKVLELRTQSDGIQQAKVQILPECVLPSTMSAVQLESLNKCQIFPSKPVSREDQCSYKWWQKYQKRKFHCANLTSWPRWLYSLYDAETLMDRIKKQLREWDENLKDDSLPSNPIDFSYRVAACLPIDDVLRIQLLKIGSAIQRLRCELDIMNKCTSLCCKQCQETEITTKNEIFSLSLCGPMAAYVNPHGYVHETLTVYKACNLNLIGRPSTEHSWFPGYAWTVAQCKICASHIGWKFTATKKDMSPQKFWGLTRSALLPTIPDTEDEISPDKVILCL
Put plainly: log2 fold change of degron read counts, EGFP-low vs EGFP+ sorted cells (limma voom), compound-induced degradation; higher = more compound-induced degradation of the degron-EGFP fusion; degrons are variants of IKZF1/3 zinc finger 2; compound dose not given here. As to conditions: Jurkat, 18 h.

The mark [1] stands for this setting: compound: compound 19 (5-tert-butyl-thalidomide).
Setting [2] is: compound: compound 22 (5-morpholino-thalidomide).
Setting [3] is: compound: compound 33 (diphenyl IMiD analogue).

Whole data set: some 8,300 sequences, median “log2 fold change of degron read counts, EGFP-low vs EGFP+ sorted cells (limma voom), compound-induced degradation” near -1.1, cut for the highest 2% near 3.2. The sample as a whole holds a higher share of the highest values than the screen did.
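Note: pooled lentiviral library of zinc finger degron-EGFP fusions in mCherry-positive Jurkat cells, FACS-sorted after compound exposure, with degron abundance counted by next-generation sequencing.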

With FICPICGHQFTQKGNLLRHIKL [46F_47I_49P_50I_52G_53H_54Q_55F_67L_, Q9UKT9], the “log2 fold change of degron read counts” value by setting is: under setting [1], -2.44; under setting [2], -2.12; under setting [3], -1.5; (compound: thalidomide) -1.12.
On to FGCDVCGAMFTQKGNLLRHIKL [46F_47G_49D_50V_52G_53A_54M_55F_67L_, Q9UKT9], for which the “log2 fold change of degron read counts” value under setting [1] came to 0.868, the “log2 fold change of degron read counts” value under setting [2] was -0.562, the “log2 fold change of degron read counts” value under setting [3] is -0.229 and the “log2 fold change of degron read counts” value (compound: thalidomide) was -1.8.
The corresponding values for FTCPICGREFTQKGNLLRHIKL [46F_47T_49P_50I_52G_53R_54E_55F_67L_, Q9UKT9] are -1.73, -0.622, -0.517 and 0.583.
Take FLCNQCGHMFTQKGNLLRHIKL [46F_47L_49N_50Q_52G_53H_54M_55F_67L_, Q9UKT9]: the “log2 fold change of degron read counts” value reads like this: under setting [1], -2.55; under setting [2], -2.97; under setting [3], -3.4; (compound: thalidomide) -2.9.
Consider FKCEQCGAQFTQKGNLLRHIKL [46F_47K_49E_50Q_52G_53A_54Q_55F_67L_, Q9UKT9], for which the “log2 fold change of degron read counts” value is -2.76 under setting [1], -3.28 under setting [2], -3.17 under setting [3] and -2.41 (compound: thalidomide).
As for FSCPICGHEFTQKGNLLRHIKL [46F_47S_49P_50I_52G_53H_54E_55F_67L_, Q9UKT9], the “log2 fold change of degron read counts” value runs as follows: under setting [1], -2.38; under setting [2], -3.52; under setting [3], -2.42; (compound: thalidomide) -2.6.
On to LICNQCGFPCTQKGNLLRHIKL [46L_47I_49N_50Q_52G_53F_54P_55C_67L_, Q9UKT9], for which the “log2 fold change of degron read counts” value under setting [1] is -2.14, the “log2 fold change of degron read counts” value under setting [2] was -2.53, the “log2 fold change of degron read counts” value under setting [3] was -2.15 and the “log2 fold change of degron read counts” value (compound: thalidomide) was -1.65.
FMCNICGAWFTQKGNLLRHIKL [46F_47M_49N_50I_52G_53A_54W_55F_67L_, Q9UKT9]: the “log2 fold change of degron read counts” value is -1.88 under setting [1], -2.01 under setting [2], -0.0323 under setting [3] and -1.08 (compound: thalidomide).
For FNCEICGAEFTQKGNLLRHIKL [46F_47N_49E_50I_52G_53A_54E_55F_67L_, Q9UKT9], the “log2 fold change of degron read counts” value is 1.62 under setting [1], -0.794 under setting [2], -0.586 under setting [3] and -0.166 (compound: thalidomide).
FRCEICGAEFTQKGNLLRHIKL [46F_47R_49E_50I_52G_53A_54E_55F_67L_, Q9UKT9]: the “log2 fold change of degron read counts” value runs as follows: under setting [1], -0.6; under setting [2], -0.629; under setting [3], 1.71; (compound: thalidomide) 1.31.
Consider FACEICGAEFTQKGNLLRHIKL [46F_47A_49E_50I_52G_53A_54E_55F_67L_, Q9UKT9], for which the “log2 fold change of degron read counts” value under setting [1] turned out to be 2.52, the “log2 fold change of degron read counts” value under setting [2] came to 1.11, the “log2 fold change of degron read counts” value under setting [3] was -1.05 and the “log2 fold change of degron read counts” value (compound: thalidomide) was -0.214.
For FCCEICGAEFTQKGNLLRHIKL [46F_47C_49E_50I_52G_53A_54E_55F_67L_, Q9UKT9] the same measures were 1.77, 1.26, 0.921 and 1.54.
For FQCEICGAEFTQKGNLLRHIKL [46F_47Q_49E_50I_52G_53A_54E_55F_67L_, Q9UKT9] the same measures were 1.15, 1.54, 1.73 and 3.53.
On to FYCEICGAEFTQKGNLLRHIKL [46F_47Y_49E_50I_52G_53A_54E_55F_67L_, Q9UKT9], for which the “log2 fold change of degron read counts” value by setting is: under setting [1], 3.55; under setting [2], 3.26; under setting [3], 2.06; (compound: thalidomide) 0.377.
FTCDVCGATFTQKGNLLRHIKL [46F_47T_49D_50V_52G_53A_54T_55F_67L_, Q9UKT9]: the “log2 fold change of degron read counts” value under setting [1] is -1.33, the “log2 fold change of degron read counts” value under setting [2] was determined as 0.301, the “log2 fold change of degron read counts” value under setting [3] turned out to be 0.357 and the “log2 fold change of degron read counts” value (compound: thalidomide) was determined as 0.358.
Take FHCPICGRLFTQKGNLLRHIKL [46F_47H_49P_50I_52G_53R_54L_55F_67L_, Q9UKT9]: the “log2 fold change of degron read counts” value under setting [1] is -0.285, the “log2 fold change of degron read counts” value under setting [2] is -0.232, the “log2 fold change of degron read counts” value under setting [3] worked out at 0.531 and the “log2 fold change of degron read counts” value (compound: thalidomide) was -0.155.
The corresponding values for FDCEICGAAFTQKGNLLRHIKL [46F_47D_49E_50I_52G_53A_54A_55F_67L_, Q9UKT9] are 2.61, 0.418, 0.792 and 1.38.
The corresponding values for FMCEICGAAFTQKGNLLRHIKL [46F_47M_49E_50I_52G_53A_54A_55F_67L_, Q9UKT9] are 2.64, 2.45, 3.19 and 2.46.
For FHCEICGAAFTQKGNLLRHIKL [46F_47H_49E_50I_52G_53A_54A_55F_67L_, Q9UKT9] the same measures were 3.24, 3, 1.87 and 0.773.
As for FGCEICGAAFTQKGNLLRHIKL [46F_47G_49E_50I_52G_53A_54A_55F_67L_, Q9UKT9], the “log2 fold change of degron read counts” value is 3.04 under setting [1], 2.59 under setting [2], 2.15 under setting [3] and 1.39 (compound: thalidomide).
Take FWCEICGAAFTQKGNLLRHIKL [46F_47W_49E_50I_52G_53A_54A_55F_67L_, Q9UKT9]: the “log2 fold change of degron read counts” value by setting is: under setting [1], 3.77; under setting [2], 3.83; under setting [3], 2.67; (compound: thalidomide) 1.57.
The corresponding values for FLCEICGAAFTQKGNLLRHIKL [46F_47L_49E_50I_52G_53A_54A_55F_67L_, Q9UKT9] are 2.02, 0.295, 1.47 and 1.59.
The corresponding values for FFCEICGAAFTQKGNLLRHIKL [46F_47F_49E_50I_52G_53A_54A_55F_67L_, Q9UKT9] are 3.55, 3.64, 2.55 and 1.87.
The corresponding values for FACEICGAAFTQKGNLLRHIKL [46F_47A_49E_50I_52G_53A_54A_55F_67L_, Q9UKT9] are 3.9, 3.03, 1.11 and 1.38.
As for FRCEICGAAFTQKGNLLRHIKL [46F_47R_49E_50I_52G_53A_54A_55F_67L_, Q9UKT9], the “log2 fold change of degron read counts” value under setting [1] turned out to be 2.72, the “log2 fold change of degron read counts” value under setting [2] was 2.37, the “log2 fold change of degron read counts” value under setting [3] worked out at 2.62 and the “log2 fold change of degron read counts” value (compound: thalidomide) amounted to 2.49.
As to FECEICGAAFTQKGNLLRHIKL [46F_47E_49E_50I_52G_53A_54A_55F_67L_, Q9UKT9], the “log2 fold change of degron read counts” value by setting is: under setting [1], 2.86; under setting [2], -0.833; under setting [3], 2.05; (compound: thalidomide) 2.53.
Regarding FACPICGALFTQKGNLLRHIKL [46F_47A_49P_50I_52G_53A_54L_55F_67L_, Q9UKT9], the “log2 fold change of degron read counts” value is 1.68 under setting [1], -0.526 under setting [2], 0.427 under setting [3] and -0.353 (compound: thalidomide).
The corresponding values for FRCNICGAVFTQKGNLLRHIKL [46F_47R_49N_50I_52G_53A_54V_55F_67L_, Q9UKT9] are -1.72, -0.828, 0.967 and 0.628.
